Drawing on article PMC12820563, “FoxP3 forms a head-to-head dimer in vivo and stabilizes its multimerization on adjacent microsatellites”, this text covers binding signal for 31 sequences.

The full ranking holds about 16,000 sequences; the median of “rpm ratio (pull-down/input)” is about 0.5, and the highest 2% start at about 5.5. The sample holds the highest values, similar sequences and a random draw of the others, so the mix is not that of the screen.

This assay addresses T1, MBP-FoxP3dN (Mus musculus, UniProt Q99JB6 188-423).
T1 sequence: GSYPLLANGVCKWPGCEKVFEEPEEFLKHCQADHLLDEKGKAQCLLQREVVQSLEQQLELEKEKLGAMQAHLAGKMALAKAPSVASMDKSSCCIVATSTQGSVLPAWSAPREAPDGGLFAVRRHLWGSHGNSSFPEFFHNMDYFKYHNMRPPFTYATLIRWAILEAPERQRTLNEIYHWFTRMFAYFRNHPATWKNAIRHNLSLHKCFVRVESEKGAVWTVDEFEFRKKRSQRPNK
Nature of the assay: PD-seq (MBP pull-down with sequencing); 20 mM Tris-HCl pH 7.5, 100 mM NaCl, 1.5 mM MgCl2, 0.4 uM protein, 0.1 uM dsDNA library, 30 min, room temperature, amylose pull-down; high values mean tight binding. The following applies: protein: recombinant; tags: His6-MBP; chain copies: 2; dsDNA, one strand shown. The procedure, abridged:
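Binding is the reads-per-million enrichment of pull-down relative to input, pooled across replicates. For this, 0.4 µM His6-MBP-tagged mouse FoxP3 or FoxP1 fragment lacking the N-terminus, made in E. coli, was incubated with 0.1 µM Klenow-filled double-stranded degenerate DNA library for 30 min at room temperature in Tris pH 7.5 buffer with NaCl and MgCl2. Complexes bound to amylose resin were washed three times before proteinase K released the DNA for PCR barcoding and Illumina sequencing.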
As for “GATGATTGTTCTCCCAGCTGATGAATTGGTTATTTCGAGTAAACAAATTTTCCTAATCTTTCTGTTCAAGCGCCATCTAC”, the binding signal was 3.1 RPM ratio (pull-down/input).

With “GATGATTGTTCTCCCAGCTGATGAATTAAGCGGATCGAGTAAACAAATTTTCCTAATCTTTCTGTTCAAGCGCCATCTAC”, the binding signal was 0.341 RPM ratio (pull-down/input).

For the sequence “GATGATTGTTCTCCCAGCTGATGAATTGTACTTTTCGAGTAAACAAATTTTCCTAATCTTTCTGTTCAAGCGCCATCTAC”, the binding signal was 0.551 RPM ratio (pull-down/input).

Take “GATGATTGTTCTCCCAGCTGATGAATTTGGATACTCGAGTAAACAAATTTTCCTAATCTTTCTGTTCAAGCGCCATCTAC”: the binding signal was 1.85 RPM ratio (pull-down/input).

As for “GATGATTGTTCTCCCAGCTGATGAATTCCTATCGTCGAGTAAACAAATTTTCCTAATCTTTCTGTTCAAGCGCCATCTAC”, the binding signal was 0.382 RPM ratio (pull-down/input).

Take “GATGATTGTTCTCCCAGCTGATGAATTTTAGGCCTCGAGTAAACAAATTTTCCTAATCTTTCTGTTCAAGCGCCATCTAC”: the binding signal is 0.444 RPM ratio (pull-down/input).

For “GATGATTGTTCTCCCAGCTGATGAATTGGGGATTTCGAGTAAACAAATTTTCCTAATCTTTCTGTTCAAGCGCCATCTAC”, the binding signal was 0.404 RPM ratio (pull-down/input).

As for “GATGATTGTTCTCCCAGCTGATGAATTAGCCGGCTCGAGTAAACAAATTTTCCTAATCTTTCTGTTCAAGCGCCATCTAC”, the binding signal was 0.203 RPM ratio (pull-down/input).

“GATGATTGTTCTCCCAGCTGATGAATTTAGACCGTCGAGTAAACAAATTTTCCTAATCTTTCTGTTCAAGCGCCATCTAC”: the binding signal was 0.5 RPM ratio (pull-down/input).

Take “GATGATTGTTCTCCCAGCTGATGAATTGTACTACTCGAGTAAACAAATTTTCCTAATCTTTCTGTTCAAGCGCCATCTAC”: the binding signal is 0.546 RPM ratio (pull-down/input).

Regarding “GATGATTGTTCTCCCAGCTGATGAATTAGGCAAATCGAGTAAACAAATTTTCCTAATCTTTCTGTTCAAGCGCCATCTAC”, the binding signal is 0.601 RPM ratio (pull-down/input).

For “GATGATTGTTCTCCCAGCTGATGAATTTGTTTGTTCGAGTAAACAAATTTTCCTAATCTTTCTGTTCAAGCGCCATCTAC”, the binding signal was 7.56 RPM ratio (pull-down/input).

Regarding “GATGATTGTTCTCCCAGCTGATGAATTATGCTGTTCGAGTAAACAAATTTTCCTAATCTTTCTGTTCAAGCGCCATCTAC”, the binding signal is 3.42 RPM ratio (pull-down/input).

“GATGATTGTTCTCCCAGCTGATGAATTGCTTCTGTCGAGTAAACAAATTTTCCTAATCTTTCTGTTCAAGCGCCATCTAC”: the binding signal is 0.468 RPM ratio (pull-down/input).

Turning to “GATGATTGTTCTCCCAGCTGATGAATTGTGTGCGTCGAGTAAACAAATTTTCCTAATCTTTCTGTTCAAGCGCCATCTAC”, the binding signal is 2.16 RPM ratio (pull-down/input).

With “GATGATTGTTCTCCCAGCTGATGAATTGGGCAGCTCGAGTAAACAAATTTTCCTAATCTTTCTGTTCAAGCGCCATCTAC”, the binding signal is 0.963 RPM ratio (pull-down/input).

“GATGATTGTTCTCCCAGCTGATGAATTTATTGTATCGAGTAAACAAATTTTCCTAATCTTTCTGTTCAAGCGCCATCTAC”: the binding signal is 5.25 RPM ratio (pull-down/input).

On to “GATGATTGTTCTCCCAGCTGATGAATTTTTTTGCTCGAGTAAACAAATTTTCCTAATCTTTCTGTTCAAGCGCCATCTAC”, for which the binding signal is 0.366 RPM ratio (pull-down/input).

For the sequence “GATGATTGTTCTCCCAGCTGATGAATTTATTGTGTCGAGTAAACAAATTTTCCTAATCTTTCTGTTCAAGCGCCATCTAC”, the binding signal was 6.95 RPM ratio (pull-down/input).

With “GATGATTGTTCTCCCAGCTGATGAATTGCGTATTTCGAGTAAACAAATTTTCCTAATCTTTCTGTTCAAGCGCCATCTAC”, the binding signal was 3.53 RPM ratio (pull-down/input).

As to “GATGATTGTTCTCCCAGCTGATGAATTCGCAGCTTCGAGTAAACAAATTTTCCTAATCTTTCTGTTCAAGCGCCATCTAC”, the binding signal is 0.653 RPM ratio (pull-down/input).

Take “GATGATTGTTCTCCCAGCTGATGAATTGGCGACGTCGAGTAAACAAATTTTCCTAATCTTTCTGTTCAAGCGCCATCTAC”: the binding signal was 0.41 RPM ratio (pull-down/input).

In the case of “GATGATTGTTCTCCCAGCTGATGAATTGTATTTATCGAGTAAACAAATTTTCCTAATCTTTCTGTTCAAGCGCCATCTAC”, the binding signal is 6.83 RPM ratio (pull-down/input).

“GATGATTGTTCTCCCAGCTGATGAATTGTATCGGTCGAGTAAACAAATTTTCCTAATCTTTCTGTTCAAGCGCCATCTAC”: the binding signal was 0.882 RPM ratio (pull-down/input).

“GATGATTGTTCTCCCAGCTGATGAATTCGCATCCTCGAGTAAACAAATTTTCCTAATCTTTCTGTTCAAGCGCCATCTAC”: the binding signal is 5.74 RPM ratio (pull-down/input).

Turning to “GATGATTGTTCTCCCAGCTGATGAATTTCAAGTTTCGAGTAAACAAATTTTCCTAATCTTTCTGTTCAAGCGCCATCTAC”, the binding signal is 0.283 RPM ratio (pull-down/input).

Regarding “GATGATTGTTCTCCCAGCTGATGAATTGCGCGTGTCGAGTAAACAAATTTTCCTAATCTTTCTGTTCAAGCGCCATCTAC”, the binding signal was 4.88 RPM ratio (pull-down/input).

Take “GATGATTGTTCTCCCAGCTGATGAATTTTTGCGTTCGAGTAAACAAATTTTCCTAATCTTTCTGTTCAAGCGCCATCTAC”: the binding signal is 2.04 RPM ratio (pull-down/input).

In the case of “GATGATTGTTCTCCCAGCTGATGAATTTGCCCACTCGAGTAAACAAATTTTCCTAATCTTTCTGTTCAAGCGCCATCTAC”, the binding signal is 0.555 RPM ratio (pull-down/input).

Take “GATGATTGTTCTCCCAGCTGATGAATTGCGGTCATCGAGTAAACAAATTTTCCTAATCTTTCTGTTCAAGCGCCATCTAC”: the binding signal is 1.01 RPM ratio (pull-down/input).

Turning to “GATGATTGTTCTCCCAGCTGATGAATTTTTGGTGTCGAGTAAACAAATTTTCCTAATCTTTCTGTTCAAGCGCCATCTAC”, the binding signal is 0.396 RPM ratio (pull-down/input).
